PubChem BioAssay (NCATS)
Where “and” joins values, the source holds several entries; their conditions need not be identical. Equal values may be shown once. Inconclusive results are not listed. Where a call stands in place of a potency, no number is given. Calls of active or inactive are those of the source. Unless noted, calls follow the shape of the dose curve; as a rule, active = well fitted curve in the direction sought with a large enough effect; inconclusive = small, poorly fitted or top-dose-only effect, or another doubt; inactive = no such curve, though single readings can be large; an effect the other way counts as inactive or inconclusive.

What was measured:
[1] = AP1 Signaling Pathway (AID 357; active = well fitted curve in either direction with a large enough effect, not every such curve was filed as active;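 also: ME-180 reporter cells stimulated with EGF at its EC50 level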)
Procedure, shortened: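 Titration-series screen for positive or negative modulators of EC50 EGF-induced signaling in ME-180 cells carrying an AP-1-driven beta-lactamase reporter. After 5 hours at 37 degrees Celsius, CCF4 460nm/530nm emission ratio gave %Activity; AC50 values derived.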

[2] = NFAT Signaling Pathway (AID 444; active = well fitted curve in either direction with a large enough effect, not every such curve was filed as active;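 also: carbachol stimulus at about its EC50 of 1 µM final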); details: Jurkat NFAT-bla M1, carbachol, beta-lactamase ratio, 5 h; at 17.2 µM (top of the series)
Procedure, shortened: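 Jurkat cells carrying an NFAT-driven β-lactamase reporter and co-transfected muscarinic M1 receptor were treated with compound plus carbachol (1 uM final, an EC50 level) for 5 h at 37 °C. CCF4 loading followed for 1 h at RT; 460/530 nm ratio gave %activity.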

[3] = target: 3',5'-cyclic-AMP phosphodiesterase 4B (Homo sapiens) (UniProt Q07343); experiment: qHTS Assay for Inhibitors of PDE-IV (AID 607; active = well fitted activation curve with a large enough effect in the main read-out, with a control signal flat, not every such curve was filed as active)
Procedure, shortened: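 The readout is membrane depolarisation from a cAMP-sensing CNG channel, detected with a potential dye at ex 535/em 590. Cells were HEK293-derived (endogenous PDE-IV) at 1000 cells/well, titrated up to 22.9 uM final.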

[4] = qHTS Assay for Lipid Storage Modulators (AID 1519; calls by dose curve); details: Drosophila S3 cells, BODIPY lipid droplet/cell ratio, laser cytometry, cells loaded with oleic acid
Procedure, shortened: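 Cells seeded at 5,000 per well were treated with compounds over a concentration series and loaded with oleic acid (400 uM, as added). Lipid droplet fluorescence (488 nm excitation, 500-530 nm channel) was read by laser-scanning cytometry and normalized to 20 uM Triacsin C.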

[5] = target: Ubiquitin carboxyl-terminal hydrolase 1 (Homo sapiens) (UniProt O94782); experiment: Inhibitors of USP1/UAF1: Pilot qHTS (AID 504865);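 also: rhodamine fluorescence freed from ubiquitin-rhodamine substrate followed over time; top concentration of the series differs between compounds; nearly all actives have a fitted effect of over 35% in size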
Procedure, shortened: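 1nM USP1/UAF1 + cpd, 15 min RT; start w/ Ub-Rho 150nM final; kinetic FL 480/540 nm, 6 reads q60 s. Buffer 50mM HEPES pH 7.8, 0.5mM EDTA, 1mM TCEP, 0.01% Tween-20, 0.1 mg/ml BSA.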

[6] = target: DNA dC->dU-editing enzyme APOBEC-3G (Homo sapiens) (UniProt Q9HC16); experiment: qHTS for inhibitors of Vif-A3G interactions: Validation (AID 588379)
Procedure, shortened: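 Yellow fluorescence (Ex 488, Em 500-530) of Vif-coexpressing HeLa A3G-eYFP cells, scanned by Acumen cytometer, reports blocked A3G degradation. Cells plated at 700/well overnight at 37 deg C before compound addition, then a further overnight compound incubation at 37 deg C.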

[7] = qHTS for Inhibitors of Plasmodium falciparum (DD2) proliferation (AID 504314);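 also: parasite DNA measured by SYBR Green fluorescence after red cell lysis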
Procedure, shortened: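 SYBR Green DNA-fluorescence growth assay: infected RBCs at 0.3% parasitemia, 2.5% hematocrit, 72 h compound exposure, 37C, 5% CO2; overnight lysis with dye at RT; normalized to 0.29 uM artemisinin and vehicle.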

[8] = qHTS for Inhibitors of Plasmodium falciparum (GB4) proliferation (AID 504315); also: nearly all actives have a fitted effect of over 50% in size
Procedure, shortened: (§1)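 Parasite growth measured as SYBR Green DNA fluorescence (ex 485, em 535 nm) after overnight lysis following 72 h culture at 37 °C, 0.3% parasitemia, 2.5% hematocrit. Values normalized against DMSO and 0.29 uM artemisinin controls, with plate-stack correction.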

[9] = qHTS for Inhibitors of Plasmodium falciparum (CP250) proliferation (AID 504320)
Procedure, shortened: as §1

[10] = target: Glucocorticoid receptor (Homo sapiens) (UniProt P04150); experiment: GR-GFP Redistribution (AID 450;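 active = compounds whose dose series gives a full or clear partial fitted curve of increased nuclear translocation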; also: potency is read from the fitted curve at half-maximal effect); details: U2OS GR-GFP nuclear translocation, laser cytometry, 2 h
[11] = measured here: cell count channel max response
[12] = measured here: lipid channel max response

Chain of Ubiquitin carboxyl-terminal hydrolase 1 (Homo sapiens) (O94782 whole entry, looked up): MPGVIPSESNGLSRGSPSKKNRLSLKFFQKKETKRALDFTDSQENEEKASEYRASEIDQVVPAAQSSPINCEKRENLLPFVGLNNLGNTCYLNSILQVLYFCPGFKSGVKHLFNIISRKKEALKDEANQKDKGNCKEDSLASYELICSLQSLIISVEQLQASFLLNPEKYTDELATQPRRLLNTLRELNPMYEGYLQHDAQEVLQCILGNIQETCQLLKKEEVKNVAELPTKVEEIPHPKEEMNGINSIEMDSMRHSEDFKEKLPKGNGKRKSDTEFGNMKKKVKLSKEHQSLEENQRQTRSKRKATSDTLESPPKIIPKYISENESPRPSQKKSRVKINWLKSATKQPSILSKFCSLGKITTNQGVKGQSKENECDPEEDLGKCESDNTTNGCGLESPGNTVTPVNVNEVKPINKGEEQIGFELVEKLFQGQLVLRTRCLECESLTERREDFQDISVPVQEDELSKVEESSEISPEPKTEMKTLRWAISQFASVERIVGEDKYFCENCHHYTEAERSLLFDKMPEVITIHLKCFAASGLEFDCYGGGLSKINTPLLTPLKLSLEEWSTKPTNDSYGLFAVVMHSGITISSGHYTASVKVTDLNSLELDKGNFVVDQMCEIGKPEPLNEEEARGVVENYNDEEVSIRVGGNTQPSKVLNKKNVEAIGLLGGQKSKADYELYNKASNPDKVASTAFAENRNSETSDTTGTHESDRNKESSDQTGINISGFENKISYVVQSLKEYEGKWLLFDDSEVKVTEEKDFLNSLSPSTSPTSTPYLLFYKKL
Chain of DNA dC->dU-editing enzyme APOBEC-3G (Homo sapiens) (Q9HC16 whole entry, looked up): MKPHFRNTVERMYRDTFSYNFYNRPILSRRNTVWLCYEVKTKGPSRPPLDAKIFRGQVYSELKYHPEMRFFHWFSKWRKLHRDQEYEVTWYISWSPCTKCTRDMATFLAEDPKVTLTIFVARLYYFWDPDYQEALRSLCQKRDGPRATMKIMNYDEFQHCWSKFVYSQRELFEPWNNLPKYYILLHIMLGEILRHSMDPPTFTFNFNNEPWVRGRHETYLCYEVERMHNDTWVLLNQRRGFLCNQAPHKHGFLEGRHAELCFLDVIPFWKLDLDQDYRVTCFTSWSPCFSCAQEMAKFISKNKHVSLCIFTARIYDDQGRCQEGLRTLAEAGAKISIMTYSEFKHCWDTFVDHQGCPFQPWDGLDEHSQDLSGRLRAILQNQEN
Chain of 3',5'-cyclic-AMP phosphodiesterase 4B (Homo sapiens) (Q07343 whole entry, looked up): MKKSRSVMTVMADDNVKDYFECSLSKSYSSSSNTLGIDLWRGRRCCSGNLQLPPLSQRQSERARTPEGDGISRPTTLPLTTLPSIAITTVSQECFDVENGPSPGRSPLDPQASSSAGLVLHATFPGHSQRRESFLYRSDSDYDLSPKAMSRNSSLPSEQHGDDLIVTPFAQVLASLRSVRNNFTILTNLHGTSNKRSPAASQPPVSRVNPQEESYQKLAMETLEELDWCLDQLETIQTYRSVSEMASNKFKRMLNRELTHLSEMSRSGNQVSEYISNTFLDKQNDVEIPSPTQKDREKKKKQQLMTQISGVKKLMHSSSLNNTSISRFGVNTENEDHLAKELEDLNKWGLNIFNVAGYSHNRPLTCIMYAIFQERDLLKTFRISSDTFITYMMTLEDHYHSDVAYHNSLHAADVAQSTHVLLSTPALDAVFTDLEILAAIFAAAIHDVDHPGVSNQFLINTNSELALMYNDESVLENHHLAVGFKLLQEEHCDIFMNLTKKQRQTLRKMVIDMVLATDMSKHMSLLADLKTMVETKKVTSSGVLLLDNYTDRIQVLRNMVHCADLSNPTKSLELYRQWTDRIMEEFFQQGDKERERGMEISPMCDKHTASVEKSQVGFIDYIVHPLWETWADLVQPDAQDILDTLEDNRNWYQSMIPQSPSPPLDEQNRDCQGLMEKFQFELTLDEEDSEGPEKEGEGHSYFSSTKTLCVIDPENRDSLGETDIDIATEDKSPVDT
Chain of Glucocorticoid receptor (Homo sapiens) (P04150 whole entry, looked up): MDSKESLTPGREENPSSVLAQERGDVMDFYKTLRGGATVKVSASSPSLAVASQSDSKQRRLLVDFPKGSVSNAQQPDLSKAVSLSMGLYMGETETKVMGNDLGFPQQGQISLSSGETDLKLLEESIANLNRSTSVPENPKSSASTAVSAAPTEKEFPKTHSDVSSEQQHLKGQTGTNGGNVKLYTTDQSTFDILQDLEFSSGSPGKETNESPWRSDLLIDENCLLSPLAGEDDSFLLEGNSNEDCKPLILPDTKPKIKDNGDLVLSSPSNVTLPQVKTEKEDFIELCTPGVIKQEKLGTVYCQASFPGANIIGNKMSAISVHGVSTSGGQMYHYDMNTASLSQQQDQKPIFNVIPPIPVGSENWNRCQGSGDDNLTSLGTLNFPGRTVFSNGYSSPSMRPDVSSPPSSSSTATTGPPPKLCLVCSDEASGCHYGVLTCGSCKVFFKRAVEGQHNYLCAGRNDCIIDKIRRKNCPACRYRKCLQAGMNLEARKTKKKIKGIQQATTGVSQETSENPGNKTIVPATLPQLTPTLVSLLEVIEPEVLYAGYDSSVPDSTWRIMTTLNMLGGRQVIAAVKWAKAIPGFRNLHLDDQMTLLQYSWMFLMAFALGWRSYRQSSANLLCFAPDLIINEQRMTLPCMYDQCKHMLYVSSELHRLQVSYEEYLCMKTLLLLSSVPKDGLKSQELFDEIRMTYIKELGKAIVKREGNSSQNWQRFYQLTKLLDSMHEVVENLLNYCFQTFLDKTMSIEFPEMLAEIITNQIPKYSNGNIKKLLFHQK

For `C=CCN1CC[C@]23c4c5ccc(O)c4O[C@@H]2C(=O)CC[C@]3(O)[C@H]1C5`, the outcome [1] was “inactive”, the activity change, negative = inhibition [2] was -9.64% (inactive) and the Potency [3] was “inactive”. For the same compound, the activity change, negative = inhibition ([4]; at 25.7 µM (top of the series)) was -1.11% (inactive), the activity change, negative = inhibition ([4]; at 57.5 µM (top of the series)) was 5.83% (inactive) and the max response [4, 11] was 1.84% and 18.9%. The max response [4, 12] was 3.55% and 28.2%, the Potency [5] was “inactive” and the Potency [6] was “inactive”.

For `COC(=O)[C@@]1(C=C2c3ccc(F)cc3[C@@H](OC)[C@@H]2C)[C@@H]2Oc3ccccc3[C@@H]21`, the outcome [7] was “inactive”, the outcome [8] was “inactive” and the outcome [9] was “inactive”.

With `CCOC(=O)[C@@]12C3[C@@H](CCN3C(=O)N[C@@H]1c1ccccc1)[C@@H]2C` (some centres not stated) the outcome [7] was “inactive”, the outcome [8] was “inactive” and the outcome [9] was “inactive”.

In the case of `CC(=O)[C@]12C[C@@H]3CCCN(C(=O)N[C@@H]1c1ccccc1)[C@@H]32`, the outcome [7] is reported as “inactive”, the outcome [8] is reported as “inactive” and the outcome [9] is reported as “inactive”.

With `COC(=O)C1(C)C2CC(C)C(c3ccccc32)N1C(=O)C(F)(F)F` (configuration not stated) the outcome [7] was “inactive”, the outcome [8] was “inactive” and the outcome [9] was “inactive”.

In the case of `CC(=O)[C@]12C[C@@H]3CCN(C(=O)N[C@@H]1c1ccccc1)[C@@]32C`, the outcome [9] is reported as “inactive”.

With `C=C(C)C(=O)CP(=O)(OCC)OCC` the outcome [7] was “inactive”, the outcome [8] was “inactive” and the outcome [9] was “inactive”.

With `CCC[C@]12CCN3C(=O)N[C@@H](c4ccccc4)[C@](C(=O)OCC)(C1)[C@H]32` the outcome [7] was “inactive”, the outcome [8] was “inactive” and the outcome [9] was “inactive”.

For `COC(=O)C1=C2CCO[C@H]2[C@@H]2[C@@H](C)[C@H](OC)c3ccccc3[C@@H]12`, the outcome [7] was “inactive”, the outcome [8] was “inactive” and the outcome [9] was “inactive”.

With `CO[C@@H]1c2ccccc2[C@H]2C(C(=O)O)c3c(n(C)c4ccccc34)[C@H]2[C@H]1C` (some centres not stated) the outcome [7] was “inactive”, the outcome [8] was “inactive” and the outcome [9] was “inactive”.

For `CC(C)(c1ccc(OC[C@@H]2CO2)cc1)c1ccc(OC[C@H]2CO2)cc1`, the Potency [10] was > 46 µM (inactive), the activity change, negative = inhibition ([4]; at 57.5 µM (top of the series)) was 4.02% (inactive) and the max response [4, 11] was 20.1%. For the same compound, the max response [4, 12] was 20.3% and the Potency [6] was “inactive”.

For `CCOC(=O)[C@]12C[C@]3(OC)CCN(C(=O)N[C@@H]1c1ccccc1)[C@@H]32`, the outcome [7] was “inactive”, the outcome [8] was “inactive” and the outcome [9] was “inactive”.
